About 7,900 targets were measured; listed, in parts, are those with a hit and a random draw of the rest. About 0.6% of all pairs of compound and target were hits. Values without a mark were called inactive.

UniProt Q9UI09, sequence (Q9UI09 whole entry, looked up): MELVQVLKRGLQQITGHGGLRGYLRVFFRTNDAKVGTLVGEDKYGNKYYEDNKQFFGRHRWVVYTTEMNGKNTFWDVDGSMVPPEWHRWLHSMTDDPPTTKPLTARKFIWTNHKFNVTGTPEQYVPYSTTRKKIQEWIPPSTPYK
UniProt P49914, sequence (P49914 whole entry, looked up): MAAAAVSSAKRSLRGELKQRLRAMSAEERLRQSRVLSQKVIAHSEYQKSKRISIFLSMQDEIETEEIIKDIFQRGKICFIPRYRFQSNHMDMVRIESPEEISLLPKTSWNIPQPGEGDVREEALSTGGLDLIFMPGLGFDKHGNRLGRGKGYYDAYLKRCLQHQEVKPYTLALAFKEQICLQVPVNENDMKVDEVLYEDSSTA
UniProt O75438, sequence (O75438 whole entry, looked up): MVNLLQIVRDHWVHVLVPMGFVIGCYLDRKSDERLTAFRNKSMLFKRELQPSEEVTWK
UniProt P40261, sequence (P40261 whole entry, looked up): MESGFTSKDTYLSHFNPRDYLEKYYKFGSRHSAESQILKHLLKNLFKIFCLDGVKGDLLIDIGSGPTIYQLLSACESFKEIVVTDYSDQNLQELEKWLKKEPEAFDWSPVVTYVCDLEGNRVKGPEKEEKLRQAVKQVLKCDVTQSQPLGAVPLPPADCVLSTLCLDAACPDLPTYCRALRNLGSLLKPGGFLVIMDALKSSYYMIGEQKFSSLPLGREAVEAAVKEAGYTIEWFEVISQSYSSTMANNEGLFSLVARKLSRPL
UniProt Q7L1V2, sequence (Q7L1V2 whole entry, looked up): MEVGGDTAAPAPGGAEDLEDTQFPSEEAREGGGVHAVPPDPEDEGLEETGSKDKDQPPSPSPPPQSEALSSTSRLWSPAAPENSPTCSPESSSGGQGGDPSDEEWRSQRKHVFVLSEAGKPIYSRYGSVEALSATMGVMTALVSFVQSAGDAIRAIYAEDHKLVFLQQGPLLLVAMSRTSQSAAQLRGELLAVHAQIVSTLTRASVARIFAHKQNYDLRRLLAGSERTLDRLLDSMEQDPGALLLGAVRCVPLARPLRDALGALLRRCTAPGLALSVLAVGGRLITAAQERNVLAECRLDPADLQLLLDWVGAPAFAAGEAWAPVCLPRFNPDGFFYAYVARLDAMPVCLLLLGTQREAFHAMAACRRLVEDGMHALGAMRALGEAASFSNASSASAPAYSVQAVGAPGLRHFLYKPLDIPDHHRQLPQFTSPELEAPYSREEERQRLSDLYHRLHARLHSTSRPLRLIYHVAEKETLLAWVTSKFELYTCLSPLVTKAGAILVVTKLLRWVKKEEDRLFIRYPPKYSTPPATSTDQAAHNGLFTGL
UniProt P49757, sequence (P49757 whole entry, looked up): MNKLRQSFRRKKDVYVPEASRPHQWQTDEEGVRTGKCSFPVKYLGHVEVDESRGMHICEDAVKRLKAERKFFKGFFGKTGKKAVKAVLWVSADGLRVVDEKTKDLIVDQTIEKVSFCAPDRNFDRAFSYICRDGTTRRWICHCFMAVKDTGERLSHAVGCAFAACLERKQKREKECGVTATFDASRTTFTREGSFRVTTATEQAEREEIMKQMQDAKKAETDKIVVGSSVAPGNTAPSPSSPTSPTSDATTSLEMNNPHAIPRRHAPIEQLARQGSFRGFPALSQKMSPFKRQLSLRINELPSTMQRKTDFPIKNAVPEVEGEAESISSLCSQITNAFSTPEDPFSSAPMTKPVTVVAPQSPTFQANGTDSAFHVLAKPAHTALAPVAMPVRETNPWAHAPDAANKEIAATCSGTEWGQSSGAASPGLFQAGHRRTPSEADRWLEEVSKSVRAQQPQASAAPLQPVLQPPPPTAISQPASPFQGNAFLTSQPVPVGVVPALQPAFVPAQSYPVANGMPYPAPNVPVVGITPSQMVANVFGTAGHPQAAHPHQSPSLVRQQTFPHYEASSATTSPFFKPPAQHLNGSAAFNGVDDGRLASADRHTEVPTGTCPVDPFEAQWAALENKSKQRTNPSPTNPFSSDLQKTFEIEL
UniProt Q9Y6X9, sequence (Q9Y6X9 whole entry, looked up): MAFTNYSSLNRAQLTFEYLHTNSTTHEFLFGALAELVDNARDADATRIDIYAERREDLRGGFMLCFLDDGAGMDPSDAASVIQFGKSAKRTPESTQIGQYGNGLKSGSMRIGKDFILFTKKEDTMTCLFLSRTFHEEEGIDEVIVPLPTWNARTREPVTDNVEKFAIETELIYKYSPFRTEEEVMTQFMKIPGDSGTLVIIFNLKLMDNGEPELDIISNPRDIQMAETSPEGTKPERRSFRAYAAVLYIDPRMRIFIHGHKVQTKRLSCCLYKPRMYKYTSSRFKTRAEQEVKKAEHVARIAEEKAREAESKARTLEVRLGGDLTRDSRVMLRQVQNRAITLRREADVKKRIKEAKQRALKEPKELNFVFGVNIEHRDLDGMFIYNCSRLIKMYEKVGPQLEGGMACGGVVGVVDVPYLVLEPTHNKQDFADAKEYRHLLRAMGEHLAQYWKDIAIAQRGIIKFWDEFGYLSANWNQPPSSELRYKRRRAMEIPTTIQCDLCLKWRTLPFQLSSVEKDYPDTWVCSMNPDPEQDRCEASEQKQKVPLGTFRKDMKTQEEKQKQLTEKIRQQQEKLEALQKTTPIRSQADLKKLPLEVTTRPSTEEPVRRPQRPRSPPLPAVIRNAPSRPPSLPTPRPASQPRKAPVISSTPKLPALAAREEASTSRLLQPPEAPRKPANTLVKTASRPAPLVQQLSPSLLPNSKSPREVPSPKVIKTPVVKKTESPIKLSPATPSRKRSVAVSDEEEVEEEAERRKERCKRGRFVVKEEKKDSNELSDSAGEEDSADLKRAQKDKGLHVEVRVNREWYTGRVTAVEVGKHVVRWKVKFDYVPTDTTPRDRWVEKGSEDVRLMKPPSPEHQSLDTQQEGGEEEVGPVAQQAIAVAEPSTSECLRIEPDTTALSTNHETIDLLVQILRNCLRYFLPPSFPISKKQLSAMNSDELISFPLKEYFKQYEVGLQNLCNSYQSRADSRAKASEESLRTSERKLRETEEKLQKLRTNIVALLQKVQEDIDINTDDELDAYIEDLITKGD
UniProt P11586, sequence (P11586 whole entry, looked up): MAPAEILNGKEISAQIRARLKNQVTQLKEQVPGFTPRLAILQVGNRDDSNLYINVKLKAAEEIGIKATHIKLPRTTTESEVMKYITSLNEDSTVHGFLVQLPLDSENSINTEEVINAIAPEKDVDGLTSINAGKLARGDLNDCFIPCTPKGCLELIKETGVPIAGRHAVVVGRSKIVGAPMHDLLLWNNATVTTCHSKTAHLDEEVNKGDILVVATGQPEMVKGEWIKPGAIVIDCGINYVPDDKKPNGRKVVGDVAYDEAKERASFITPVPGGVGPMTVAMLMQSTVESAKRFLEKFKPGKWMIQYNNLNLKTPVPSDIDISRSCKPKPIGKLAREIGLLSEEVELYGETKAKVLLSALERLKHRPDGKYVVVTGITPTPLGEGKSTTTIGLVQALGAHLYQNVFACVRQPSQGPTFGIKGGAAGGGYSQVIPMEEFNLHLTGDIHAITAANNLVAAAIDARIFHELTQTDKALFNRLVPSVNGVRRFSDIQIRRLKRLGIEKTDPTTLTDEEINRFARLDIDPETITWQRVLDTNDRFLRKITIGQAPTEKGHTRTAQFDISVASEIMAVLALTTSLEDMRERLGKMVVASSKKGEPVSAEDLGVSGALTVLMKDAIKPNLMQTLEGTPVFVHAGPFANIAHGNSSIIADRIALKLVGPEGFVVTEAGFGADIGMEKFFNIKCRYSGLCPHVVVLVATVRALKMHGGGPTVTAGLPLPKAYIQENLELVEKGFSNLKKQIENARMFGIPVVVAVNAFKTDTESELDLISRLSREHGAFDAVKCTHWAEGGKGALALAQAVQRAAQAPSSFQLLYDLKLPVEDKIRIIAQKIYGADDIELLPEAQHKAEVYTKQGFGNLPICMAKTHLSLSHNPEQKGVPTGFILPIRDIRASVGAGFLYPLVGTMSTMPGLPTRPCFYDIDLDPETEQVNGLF
UniProt P00846, sequence (P00846 whole entry, looked up): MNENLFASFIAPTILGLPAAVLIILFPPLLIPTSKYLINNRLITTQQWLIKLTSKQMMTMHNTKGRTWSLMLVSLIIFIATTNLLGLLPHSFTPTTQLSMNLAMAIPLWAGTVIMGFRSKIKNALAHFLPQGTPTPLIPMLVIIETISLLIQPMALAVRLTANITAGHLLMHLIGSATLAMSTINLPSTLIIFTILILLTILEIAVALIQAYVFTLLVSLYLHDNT
UniProt O95747, sequence (O95747 whole entry, looked up): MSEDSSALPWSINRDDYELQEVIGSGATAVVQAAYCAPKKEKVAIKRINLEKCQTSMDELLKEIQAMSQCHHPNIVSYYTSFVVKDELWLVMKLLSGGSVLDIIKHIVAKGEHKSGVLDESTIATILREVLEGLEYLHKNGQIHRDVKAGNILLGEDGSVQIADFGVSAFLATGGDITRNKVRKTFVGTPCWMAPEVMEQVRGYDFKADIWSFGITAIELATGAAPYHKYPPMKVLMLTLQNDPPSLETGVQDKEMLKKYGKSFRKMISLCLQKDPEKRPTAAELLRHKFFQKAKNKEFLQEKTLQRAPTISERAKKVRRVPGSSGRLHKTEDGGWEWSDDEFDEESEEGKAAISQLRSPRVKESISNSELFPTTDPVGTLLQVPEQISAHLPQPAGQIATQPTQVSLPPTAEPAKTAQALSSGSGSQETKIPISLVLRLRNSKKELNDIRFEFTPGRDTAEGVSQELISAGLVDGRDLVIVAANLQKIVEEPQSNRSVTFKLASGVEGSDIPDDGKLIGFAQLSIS
UniProt Q8N6M0, sequence (Q8N6M0 whole entry, looked up): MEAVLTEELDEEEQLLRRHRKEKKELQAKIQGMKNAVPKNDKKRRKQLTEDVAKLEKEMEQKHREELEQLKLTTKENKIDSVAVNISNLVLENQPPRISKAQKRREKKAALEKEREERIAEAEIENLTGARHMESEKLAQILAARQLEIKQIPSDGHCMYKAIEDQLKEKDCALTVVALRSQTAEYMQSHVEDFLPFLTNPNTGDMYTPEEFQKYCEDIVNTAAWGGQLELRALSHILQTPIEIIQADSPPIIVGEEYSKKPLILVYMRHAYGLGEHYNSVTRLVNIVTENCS

Compound in the assay: C1=CC(=C(C=C1Cl)C2=NC3=NC=CN=C3C(=N2)NC4=CC=NC=C4)F
The assay is described as follows: log2 fold change, soluble protein after heating vs DMSO (PISA); higher = thermal stabilisation; K562 cells, 10 uM, 30 min; active = over 0.2 and 3.5 SD of the protein, either way, in both replicates (recomputed). In short, it runs like this:
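Soluble protein was quantified by TMTpro 16plex LC-MS/MS after channel sums were equalised. It was obtained as the supernatant after 21,000xg for 90 min from pooled aliquots of K562 cells (2×10^6 cells/mL, 10 μM compound, 30 min) heated for 3 min across 48°C-58°C and extracted in PBS with 0.5% NP-40 at 4°C. Thermal stability values are relative to control samples and come from duplicates. They are given as log2 fold changes.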
On to NPC1 (UniProt O15118), for which the log2 fold change was -0.004.
As to NFX1 (UniProt Q12986), the log2 fold change was -0.26.
As for NME7 (UniProt Q9Y5B8), the figure is -0.052; as for NOP53 (UniProt Q9NZM5), -0.231; as for OAT (UniProt P04181), 0.045.
As for NDUFS4 (UniProt O43181), the figure is -0.004.
As to OTUD6B (UniProt Q8N6M0), the log2 fold change is -0.103.
As for NDUFB8 (UniProt O95169), the figure is 0.129; as for NISCH (UniProt Q9Y2I1), -0.083; as for OSBPL3 (UniProt Q9H4L5), -0.147.
For NUMB (UniProt P49757), the log2 fold change was -0.048.
For NFATC3 (UniProt Q12968), the log2 fold change was 0.024.
Regarding NAGPA (UniProt Q9UK23), the log2 fold change is 0.046.
Turning to OXSR1 (UniProt O95747), the log2 fold change was -0.024.
The same measure for MTHFD1 (UniProt P11586): 0.074; for OTULIN (UniProt Q96BN8): 0.091; for NEK3 (UniProt P51956): 0.096.
For the target MRPS15 (UniProt P82914), the log2 fold change is -0.119.
The same measure for NMRAL1 (UniProt Q9HBL8): 0.841 (active); for MON2 isoform 5 (UniProt Q7Z3U7): 0.072; for MLST8 (UniProt Q9BVC4): -0.004.
With MON1B (UniProt Q7L1V2), the log2 fold change was -0.021.
Take NRDC isoform 2 (UniProt O43847): the log2 fold change was 0.012.
In the case of NDUFA12 (UniProt Q9UI09), the log2 fold change was 0.016.
Regarding MORC2 (UniProt Q9Y6X9), the log2 fold change is -0.027.
Consider NDUFB1 (UniProt O75438), for which the log2 fold change was 0.209.
For NCKAP1 isoform 2 (UniProt Q9Y2A7), the log2 fold change is 0.056.
As for MTHFS (UniProt P49914), the log2 fold change is 0.055.
In the case of NUP205 (UniProt Q92621), the log2 fold change was -0.1.
For the target MT-ATP6 (UniProt P00846), the log2 fold change is -0.042.
On to NELFCD (UniProt Q8IXH7), for which the log2 fold change is 0.121.
As for MLX (UniProt Q9UH92), the figure is -0.057.
Regarding NSMCE2 (UniProt Q96MF7), the log2 fold change was -0.078.
As for NNMT (UniProt P40261), the figure is 0.123.

The values are drawn from the supplement of paper PMC10849652.
